# An excerpt weighted towards active compounds, which were near 10% of everything screened.
# JMJD2A Tudor inh – JMJD2A Tudor domain (human) inhibition | Potency, µM (titrated, usually from 114 µM), without a hit: top-dose activity change, negative = inhibition, hits mostly inhibitors | AID 504339 | O75164 | AlphaScreen JMJD2A-Tudor / H3K4me3 peptide binding | 390,000 compounds, 4.4% hits; further: potency means the concentration at half of the fitted maximal effect; on the % scale 0 is the no-effect control and ±100 the full control effect; nearly all actives have a fitted effect of over 50% in size
# Six1-Eya2 blk – blocks human Six1 binding to Eya2; Q15475+O00167; AlphaScreen GST-Six1/His-Eya2 binding, biochemical; hits give low values; activity change, % (no concentration beside the values); 360,000 compounds, 0.56% hits; AID 651725; in the data active means activity change below about -65%; inconclusive means mostly about -30% to -63%; further: on the % scale 0 is the no-effect control and ±100 the full control effect
#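 AlphaScreen with GST-Six1 and His-Eya2 (5X mix: 250 nM and 500 nM), glutathione donor and nickel acceptor beads; buffer 50 mM Tris pH 8.0, 300 mM NaCl, 1 mM TCEP; 1 h at 37 C in the dark.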
# G9a inh – inhibitors of human histone lysine methyltransferase G9a; AID 504332; G9a H3K9 monomethylation, AlphaScreen, 2 h; 350,000 compounds, 8.8% hits; Potency, µM (series often up to 102 µM), without a hit: at the highest dose activity, negative = inhibition, usual class: inhibitors; Q96KQ7; further: potency means the concentration at half of the fitted maximal effect; on the % scale 0 is the no-effect control and ±100 the full control effect; nearly all actives have a fitted effect of over 75% in size
#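 Chemiluminescent proximity detection of H3K9 monomethylation, read after 10 min bead incubation in the dark. Reaction: 20 nM G9a, 500 nM biotin-H3K9 peptide, 20 uM SAM cofactor, 2 h, room temperature, following 15 min enzyme-compound preincubation.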
# CtBP-E1A inh – blocks the CtBP interaction with E1A; AlphaScreen GST-E1A/His-CtBP binding, 1536-well; hits give low values; activity change, % (no concentration beside the values); 340,000 compounds, 0.49% hits; in the data active means activity change below about -65%; inconclusive means mostly about -30% to -63%; further: on the % scale 0 is the no-effect control and ±100 the full control effect
#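 GST-E1A and His-tagged CtBP (125 nM each as 5X stock) were preincubated with pin-transferred compound for 2 h at 37 °C in the dark, then glutathione donor and nickel acceptor beads were added for 1 h before AlphaScreen reading.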
# HP1b chromo inh – inhibitors of HP1-beta chromodomain binding to methylated histone tails. P83916. AlphaScreen HP1-beta / biotin-H3K9me3 peptide binding. Potency, µM (highest dose often 114 µM), for the others: at the highest dose activity change, negative = inhibition, most hits filed as inhibitors. 390,000 compounds, 0.56% hits; further: potency means the concentration at half of the fitted maximal effect; nearly all actives have a fitted effect of over 70% in size
#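 Compound inhibition of the preformed complex between 50 nM HP1-beta and 50 nM biotinylated H3K9me3 peptide was read by AlphaScreen. Buffer was PBS pH 7.4 with 0.01% Tween-20. Incubations ran 30 min at room temperature, with 10 ug/mL donor/acceptor beads.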
# BAZ2B inh – BAZ2B (human) inhibition; Q9UIF8; AlphaScreen BAZ2B-H3K14Ac peptide displacement; Potency, µM (doses to about 114 µM), without a hit: at the highest dose activity change, negative = inhibition, usual class: inhibitors; 360,000 compounds, 4.4% hits; further: potency means the concentration at half of the fitted maximal effect; on the % scale 0 is the no-effect control and ±100 the full control effect; nearly all actives have a fitted effect of over 60% in size
#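 Inhibition is scored as reduced AlphaScreen emission. The BAZ2B/b-H3(5-23)K14Ac complex (50 nM each) in PBS pH 7.4, 0.01% Tween-20 meets compound (up to 110 uM) for 30 min at RT before bead addition.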
# * marks the source's active call; other numbers are inactive results; ? = inconclusive; . = no result shown; [ ] = remark or other dose. Unless noted, the call rests on the fitted dose curve; in most records, active means well fitted inhibition curve with a large enough effect; inconclusive means small, poorly fitted or top-dose-only effect; inactive means no such curve, though single readings can be large or run the other way.
SMILES,JMJD2A Tudor inh,Six1-Eya2 blk,G9a inh,CtBP-E1A inh,HP1b chromo inh,BAZ2B inh
N#Cc1sc2nc3c(cc2c1N)CCCC3,33%,2,-3%,-9,59%,3%
Cc1nnsc1C(=O)NNc1ccc(C(C)(C)C)cc1,-21%,5,1.8µM*,9,11%,-15%
CCC(CC)C(=O)Nc1c(C)n(C)n(-c2ccccc2)c1=O,3%,6,-4%,-1,25%,10%
Cc1cc(C)nc(NNS(=O)(=O)c2ccc(F)c(Cl)c2)n1,-31%,-2,?,0,15%,79µM*
O=C(NCCCn1ccnc1)Nc1cccc(Cl)c1,45µM*,?,-2%[59 µM],-23,32%,25µM*
CC1=CC(C)=Nc2ccc(C)cc2N1,-6%,0,45µM*,3,50%,-34%
O=C(CCN1CCOCC1)N/N=C/c1cc(Br)cc(Br)c1O,?,-83*,.,-73*,28%,56µM*
COc1ccc(OC)c(/C=N/NC(=O)c2cc[n+](CC(=O)c3ccccc3)cc2)c1,-24%,-17,79µM*,-12,31%,-10%
O=C(NCCc1ccc(Cl)cc1)c1ccc2c(c1)N(Cc1ccccc1)C(=O)CS2,-21%,.,4%[59 µM],.,17%,2%
Cn1cc(Br)c(C(=O)Nc2c(F)c(F)c(F)c(F)c2F)n1,-12%,22,21%[59 µM],16,20%,9%
CCCn1c(SCC(=O)N2c3ccc(F)cc3CCC2C)nnc1-c1ccccn1 (stereo not given),71µM*,-2,-12%[59 µM],-1,?,5%
Cc1ccc(C(NC(=O)N2CC(C)OC(C)C2)C(Cl)Cl)cc1F (stereo not given),-8%,-5,79µM*,6,43%,34%
COc1cccc(Nc2nc3ccc(C(=O)c4ccccc4)cc3n3c(C)nnc23)c1,-1%,.,6%[59 µM],.,33%,-2%
CC(C)CCNC(=O)NC(=O)COC(=O)/C=C/c1cc(Br)ccc1F,14µM*,5,-10%,-5,-9%,16%
COc1cccc(CN(Cc2cccnc2)S(=O)(=O)c2ccc(-n3cnnn3)c(C)c2)c1,89µM*,-12,?,-16,12%,79µM*
CCOC(=O)c1sc(NC(=O)c2ccc(S(=O)(=O)N3CCCCC3)cc2)nc1-c1ccccc1,-17%,12,-2%[59 µM],-5,16%,7%
CCCOc1ccc(N2C(=O)CC(N3CCCC(C(=O)N4CCCC4)C3)C2=O)cc1 (stereo not given),0%,6,?,-6,52%,1%
COC(=O)c1ccc2nc(C)cc(Nc3cccc(Cl)c3C)c2c1,-10%,.,?,.,44%,2%
COc1ccc(C)cc1NS(=O)(=O)c1ccc2c3c(cccc13)C(=O)N2,56µM*,.,-37%[59 µM],.,-59%,-21%
N#CC1=C(N)Oc2cc(N)ccc2C1c1ccccc1Cl (stereo not given),-19%,-1,.,-7,25%,?
CCCC(=O)Nc1ccc(NC(=O)c2ccccn2)cn1,3.2µM*,6,?,5,9%,-24%
COc1ccc2[nH]c(C(=O)O)c(NS(=O)(=O)c3ccc(C)c(C)c3)c2c1,-19%,-13,45µM*,-15,50%,-33%
Cc1nc(S/C(=C/c2ccc(-c3cc(Cl)ccc3C)o2)C(=O)O)n[nH]1,45µM*,-4,.,-6,13%,-33%
O=C(c1ccco1)N1CCN(c2ncnc3c2[nH]c2ccccc23)CC1,.,.,-34%[59 µM],.,.,8%
O=C(Nc1ccccc1C(=O)N1CCN(Cc2ccccc2)CC1)c1ccccn1,?,-26,14µM*,3,28%,-2%
SMILES,JMJD2A Tudor inh,Six1-Eya2 blk,G9a inh,CtBP-E1A inh,HP1b chromo inh,BAZ2B inh
Cc1ccc(S(=O)(=O)/N=C(/NC(=S)Nc2ccccc2)c2ccccc2)cc1,-13%,-2,?,4,-10%,6%
CCCCC/C=C\C/C=C\CCCCCCCC(=O)NCC(=O)O,.,.,9%[59 µM],.,.,.
CCc1cc2cc3c(cc2nc1SCC(=O)N1CCN(C(=O)c2ccco2)CC1)OCO3,?,-3,-19%,-15,3%,-5%
O=C(NC(=S)Nc1ccccc1)C1CCCCC1,-14%,2,.,7,36%,-12%
COC(=O)N1CCC2(CCN(Cc3ccccc3)CC2)CC1,.,.,-5%[12.7 µM],.,.,.
CC(C)C[C@H](N)CSSC[C@@H](N)CC(C)C,.,.,16µM*,.,.,.
C/C(=N/NC(=O)c1cc(-c2ccccc2)nc2c(Cl)cccc12)c1cccnc1,-16%,0,.,-5,29%,-10%
O=C1N=c2ccccc2=C1c1sc(=S)n(NC(=O)c2ccccc2)c1O,-17%,?,40µM*,?,12%,?
COc1ccc(N/N=C(C)/C(=N/O)C(=O)Nc2ccccc2)cc1,?,13,22µM*,-1,?,-38%
O=C(O)CCCn1c(O)c(C=C2N=c3ccccc3=N2)sc1=S,-34%,8,-107%[59 µM],0,23%,?
S=c1[nH]nc(-c2ccccc2)o1,-25%[11.4 µM],-3,?,-5,14%,79µM*
O=C(COC(=O)C1=COCCO1)Nc1ccc(Br)cc1Br,-3%,0,.,-2,24%,.
CSc1ccc(C(=O)C2CCCN(C(=O)Cn3cnnn3)C2)cc1 (stereo not given),-13%,0,?,6,11%,2%
CCSc1ccccc1C(=O)NCc1ccc(S(N)(=O)=O)cc1,-19%,3,?,9,12%,2%
C[C@H](O)Cn1cnc2c1c(=O)n(C)c(=O)n2C,.,.,44%[21.5 µM],.,.,.
CCCCC(=O)Nc1ccc2c(c1)nc1n2CCOC1,79µM*,20,10%,2,-11%,7%
CCOc1ccccc1-c1nnc2n1N=C(c1c(OC)cccc1OC)CS2,-9%,.,.,.,.,.
CN1CCN(c2ccccc2NC(=O)c2ccc(N3CCCC3)c([N+](=O)[O-])c2)CC1,56µM*,-22,50µM*,?,?,?
COc1cccc(C2=Nn3c(nnc3-c3cccc(OC)c3OC)SC2)c1,-29%,.,.,.,.,.
COC(=O)c1cccc2c1-c1ccccc1/C2=N\NC(N)=O,-15%,0,-8%[2.33 µM],.,-3%,-7%

# High-throughput results deposited in PubChem BioAssay by National Center for Advancing Translational Sciences (NCATS).
